Source: PubChem BioAssay (NCATS)
A number with no mark means an inactive call. Results filed as inconclusive are left out. Active and inactive are the calls of the source. Unless noted, calls come from the whole dose curve; as a rule, active = well fitted curve in either direction with a large enough effect (not every such curve was filed as active); inconclusive = small, poorly fitted or top-dose-only effect, or another doubt; inactive = flat fitted curve, though single readings scatter.

Experiments:
[1] = target: Lysosomal acid glucosylceramidase (Homo sapiens) (UniProt P04062); assay: Glucocerebrosidase-p2 (AID 348; in the data active = potency below about 10 µM; note: potency is the fitted concentration of half-maximal effect); conditions: purified GBA, blue fluorogenic substrate, 40 min
Chain of Lysosomal acid glucosylceramidase (Homo sapiens) (P04062 whole entry, looked up): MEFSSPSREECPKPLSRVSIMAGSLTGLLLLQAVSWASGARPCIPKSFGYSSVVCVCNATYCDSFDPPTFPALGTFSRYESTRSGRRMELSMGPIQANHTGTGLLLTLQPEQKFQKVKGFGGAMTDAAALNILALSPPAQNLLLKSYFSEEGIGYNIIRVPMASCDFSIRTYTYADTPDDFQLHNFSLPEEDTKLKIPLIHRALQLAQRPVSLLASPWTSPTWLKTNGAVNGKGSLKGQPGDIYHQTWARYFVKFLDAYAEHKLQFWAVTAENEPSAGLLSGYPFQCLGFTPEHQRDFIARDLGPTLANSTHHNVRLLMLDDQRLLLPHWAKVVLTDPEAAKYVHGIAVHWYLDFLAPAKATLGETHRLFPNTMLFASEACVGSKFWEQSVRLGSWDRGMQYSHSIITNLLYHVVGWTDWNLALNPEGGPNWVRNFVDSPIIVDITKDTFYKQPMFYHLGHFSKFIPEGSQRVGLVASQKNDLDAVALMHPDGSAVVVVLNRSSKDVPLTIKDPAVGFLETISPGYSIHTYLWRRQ
How it was run: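 Normal human glucocerebrosidase (0.2 nM) with blue fluorogenic substrate (80 uM final) in citrate/phosphate pH 5.9 with 10mM sodium taurocholate, 0.01% tween-20; 40 min RT, NaOH/glycine stop; fluorescence Ex 365/Em 440; AC50 from a titration from 0.6 nM upwards.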

[2] = AP1 Signaling Pathway (AID 357); conditions: ME-180 (cervical carcinoma) AP-1-bla reporter, EGF-induced, beta-lactamase ratio, 5 h; at 7.69 µM (top of the series) unless noted;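 note: ME-180 reporter cells stimulated with EGF at its EC50 level; % is set by controls: 0 for no effect and ±100 for the full control effect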
How it was run: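 Cells are seeded overnight, exposed to compound titrations and an EC50 level of EGF for 5 hours at 37 °C, then loaded with CCF4 dye for 2.5 hours. Beta-lactamase activity under the AP-1 element is read as a blue/green ratio.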

[3] = target: Cytochrome P450 1A2 (Homo sapiens) (UniProt P05177); assay: p450-cyp1a2 (AID 410; calls by dose curve; note: potency is the fitted concentration of half-maximal effect)
Chain of Cytochrome P450 1A2 (Homo sapiens) (P05177 whole entry, looked up): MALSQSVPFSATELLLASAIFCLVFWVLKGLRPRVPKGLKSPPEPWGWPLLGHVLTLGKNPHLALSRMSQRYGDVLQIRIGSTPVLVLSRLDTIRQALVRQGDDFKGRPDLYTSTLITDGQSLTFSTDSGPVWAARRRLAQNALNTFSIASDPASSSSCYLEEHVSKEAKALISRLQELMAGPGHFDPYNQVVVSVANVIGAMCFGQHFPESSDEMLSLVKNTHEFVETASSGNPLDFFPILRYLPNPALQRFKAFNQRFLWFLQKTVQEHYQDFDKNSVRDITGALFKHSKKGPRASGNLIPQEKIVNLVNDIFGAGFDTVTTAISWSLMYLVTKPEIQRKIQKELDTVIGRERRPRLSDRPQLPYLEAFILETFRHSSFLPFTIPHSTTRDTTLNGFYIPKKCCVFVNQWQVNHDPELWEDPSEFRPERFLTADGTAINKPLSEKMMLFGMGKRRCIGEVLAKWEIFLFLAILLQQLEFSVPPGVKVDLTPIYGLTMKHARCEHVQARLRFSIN
How it was run: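 Luminescent demethylation readout: Luciferin-ME (100uM, equal to Km) turned over by 20nM CYP1A2 for 60 min at room temperature after NADPH regeneration addition, following 10 min compound preincubation. Normalization used 57 uM furafylline as full inhibition.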

[4] = NFAT Signaling Pathway (AID 444); conditions: Jurkat NFAT-bla M1, carbachol, beta-lactamase ratio, 5 h; at 7.69 µM (top of the series) unless noted;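 note: carbachol stimulus at about its EC50 of 1 µM final; % is set by controls: 0 for no effect and ±100 for the full control effect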
How it was run: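 Jurkat cells carrying an NFAT-driven β-lactamase reporter and co-transfected muscarinic M1 receptor were treated with compound plus carbachol (1 uM final, an EC50 level) for 5 h at 37 °C. CCF4 loading followed for 1 h at RT; 460/530 nm ratio gave %activity.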

[5] = Stat Signaling Pathway (AID 446);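 note: ME-180 cervical cancer cells given 40 pM IL-6 alongside compound; SIE-controlled beta-lactamase reporter measured as 460/530 nm FRET emission ratio; % is set by controls: 0 for no effect and ±100 for the full control effect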
How it was run: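 Normalization used AC90 stimulation (300 pM IL-6) and AC90 inhibition (125 nM pan-JAK inhibitor at 40 pM IL-6). The underlying signal is SIE-driven beta-lactamase in ME-180 cells after 5 h IL-6 exposure with compound.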

[6] = target: Glucocorticoid receptor (Homo sapiens) (UniProt P04150); assay: GR-GFP Redistribution (AID 450;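 active = compounds whose dose series gives a full or clear partial fitted curve of increased nuclear translocation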; note: potency is the fitted concentration of half-maximal effect); conditions: U2OS GR-GFP nuclear translocation, laser cytometry, 2 h
Chain of Glucocorticoid receptor (Homo sapiens) (P04150 whole entry, looked up, the tested form may be a part): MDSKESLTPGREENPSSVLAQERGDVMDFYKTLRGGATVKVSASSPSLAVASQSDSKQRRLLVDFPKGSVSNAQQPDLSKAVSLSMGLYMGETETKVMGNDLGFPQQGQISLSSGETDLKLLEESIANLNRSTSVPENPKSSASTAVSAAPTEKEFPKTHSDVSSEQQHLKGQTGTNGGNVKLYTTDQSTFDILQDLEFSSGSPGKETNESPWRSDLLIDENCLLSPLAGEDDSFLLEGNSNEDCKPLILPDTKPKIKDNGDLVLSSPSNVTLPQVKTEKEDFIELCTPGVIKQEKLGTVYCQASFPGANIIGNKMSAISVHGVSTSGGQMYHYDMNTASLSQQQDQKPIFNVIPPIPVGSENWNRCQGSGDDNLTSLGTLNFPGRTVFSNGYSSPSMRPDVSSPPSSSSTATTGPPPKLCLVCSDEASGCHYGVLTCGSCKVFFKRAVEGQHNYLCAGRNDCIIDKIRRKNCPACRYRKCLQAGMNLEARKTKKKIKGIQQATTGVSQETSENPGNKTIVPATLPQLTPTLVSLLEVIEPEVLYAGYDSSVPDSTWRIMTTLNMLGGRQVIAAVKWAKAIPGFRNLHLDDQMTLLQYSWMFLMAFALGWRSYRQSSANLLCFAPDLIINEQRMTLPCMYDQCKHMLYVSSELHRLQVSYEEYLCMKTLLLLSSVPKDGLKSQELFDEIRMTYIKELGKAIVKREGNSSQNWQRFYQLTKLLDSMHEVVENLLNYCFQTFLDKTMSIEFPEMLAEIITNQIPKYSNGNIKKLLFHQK

[7] = target: Glucocorticoid receptor (Homo sapiens) (UniProt P04150); assay: GR-EFC Redistribution (AID 451; calls by dose curve; note: potency is the fitted concentration of half-maximal effect); conditions: CHO-K1 GR-EFC translocation, beta-gal luminescence, 2 h
How it was run: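 CHO-K1 cells stably expressing nuclear-localized β-gal enzyme acceptor and GR fused C-terminally to the enzyme donor fragment; ligand-driven nuclear translocation restores β-gal by complementation. Compounds titrated up to 46 uM final, 2 h at 37 °C; luminescence read.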

[8] = target: Mitogen-activated protein kinase 10 (Mus musculus) (UniProt Q61831); assay: JNK3 AlphaScreen Assay (AID 530);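 note: kinase came from lysate of stimulated human HepG2 cells; signal reports phosphorylation of biotinylated GST-cJun 1-79 at Ser73 with 10 µM ATP; % is set by controls: 0 for no effect and ±100 for the full control effect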
How it was run: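 Phosphorylation of biotinylated GST-cJun(1-79) at Ser73 is measured by AlphaScreen proximity luminescence. Enzyme is JNK3 in HepG2 lysates activated with interleukin-1beta and tumor necrosis factor alpha; ATP is 10 uM final.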

[9] = target: 3',5'-cyclic-AMP phosphodiesterase 4B (Homo sapiens) (UniProt Q07343); assay: qHTS Assay for Inhibitors of PDE-IV (AID 607; active = well fitted activation curve with a large enough effect in the main read-out, with a control signal flat, not every such curve was filed as active; note: % of control where 0% means no effect)
Chain of 3',5'-cyclic-AMP phosphodiesterase 4B (Homo sapiens) (Q07343 whole entry, looked up): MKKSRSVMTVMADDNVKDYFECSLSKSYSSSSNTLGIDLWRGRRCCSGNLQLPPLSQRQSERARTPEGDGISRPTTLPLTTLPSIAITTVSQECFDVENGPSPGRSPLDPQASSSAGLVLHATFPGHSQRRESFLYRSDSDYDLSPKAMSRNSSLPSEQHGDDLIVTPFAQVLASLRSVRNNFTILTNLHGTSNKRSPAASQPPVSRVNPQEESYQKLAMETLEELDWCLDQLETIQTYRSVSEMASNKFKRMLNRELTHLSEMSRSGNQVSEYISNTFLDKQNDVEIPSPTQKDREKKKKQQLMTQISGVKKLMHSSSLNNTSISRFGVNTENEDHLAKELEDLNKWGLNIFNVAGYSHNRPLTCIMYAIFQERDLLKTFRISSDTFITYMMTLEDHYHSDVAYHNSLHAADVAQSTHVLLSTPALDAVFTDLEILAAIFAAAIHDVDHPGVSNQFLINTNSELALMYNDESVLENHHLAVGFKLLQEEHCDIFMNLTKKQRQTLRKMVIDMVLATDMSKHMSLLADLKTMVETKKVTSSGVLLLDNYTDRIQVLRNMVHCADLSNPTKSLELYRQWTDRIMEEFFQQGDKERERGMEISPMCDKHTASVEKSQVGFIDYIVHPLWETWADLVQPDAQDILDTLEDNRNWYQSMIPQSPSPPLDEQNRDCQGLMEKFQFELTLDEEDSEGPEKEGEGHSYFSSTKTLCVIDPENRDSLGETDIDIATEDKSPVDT
How it was run: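 HEK293 ACTOne cells with CNG channel (1000/well), endogenous PDE4; membrane potential dye, compounds up to 22.9 uM final. Fluorescence Ex 535/Em 590; RO 20-1724 (100 uM final) as reference.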

[10] = target: Cytochrome P450 3A4 (Homo sapiens) (UniProt P08684); assay: qHTS Assay for Activators of Cytochrome P450 3A4 (AID 885; active = well fitted curve in the direction sought with a large enough effect; an effect the other way counts as inactive or inconclusive; note: nearly all actives have a fitted effect of over 65% in size)
Chain of Cytochrome P450 3A4 (Homo sapiens) (P08684 whole entry, looked up): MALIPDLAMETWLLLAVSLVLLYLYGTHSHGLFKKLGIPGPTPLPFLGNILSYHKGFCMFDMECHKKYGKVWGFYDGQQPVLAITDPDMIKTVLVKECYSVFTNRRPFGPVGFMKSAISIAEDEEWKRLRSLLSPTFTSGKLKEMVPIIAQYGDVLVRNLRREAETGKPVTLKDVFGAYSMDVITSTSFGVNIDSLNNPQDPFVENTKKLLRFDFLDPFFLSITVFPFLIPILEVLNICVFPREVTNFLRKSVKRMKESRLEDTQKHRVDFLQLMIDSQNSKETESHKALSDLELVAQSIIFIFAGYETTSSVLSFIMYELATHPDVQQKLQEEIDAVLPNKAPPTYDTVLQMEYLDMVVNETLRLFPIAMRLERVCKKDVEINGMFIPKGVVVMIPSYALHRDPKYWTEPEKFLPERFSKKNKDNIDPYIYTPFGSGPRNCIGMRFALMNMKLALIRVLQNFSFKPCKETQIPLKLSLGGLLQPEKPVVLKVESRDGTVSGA
How it was run: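 Human CYP3A4 dealkylates Luciferin-PPXE to luciferin, which luciferase detection converts to light. Substrate was at its KM (25uM), buffer 200mM KPO4, reaction 60 min at RT.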

[11] = target: Dual specificity protein kinase CLK4 (Homo sapiens) (UniProt Q9HAZ1); assay: qHTS Assay for Inhibitors of CDC-like Kinase 4 (Kinase-Glo Assay) (AID 1770; active = well fitted curve in the direction sought with a large enough effect; an effect the other way counts as inactive or inconclusive; note: potency is the fitted concentration of half-maximal effect; nearly all actives have a fitted effect of over 65% in size)
Chain of Dual specificity protein kinase CLK4 (Homo sapiens) (Q9HAZ1 whole entry, looked up): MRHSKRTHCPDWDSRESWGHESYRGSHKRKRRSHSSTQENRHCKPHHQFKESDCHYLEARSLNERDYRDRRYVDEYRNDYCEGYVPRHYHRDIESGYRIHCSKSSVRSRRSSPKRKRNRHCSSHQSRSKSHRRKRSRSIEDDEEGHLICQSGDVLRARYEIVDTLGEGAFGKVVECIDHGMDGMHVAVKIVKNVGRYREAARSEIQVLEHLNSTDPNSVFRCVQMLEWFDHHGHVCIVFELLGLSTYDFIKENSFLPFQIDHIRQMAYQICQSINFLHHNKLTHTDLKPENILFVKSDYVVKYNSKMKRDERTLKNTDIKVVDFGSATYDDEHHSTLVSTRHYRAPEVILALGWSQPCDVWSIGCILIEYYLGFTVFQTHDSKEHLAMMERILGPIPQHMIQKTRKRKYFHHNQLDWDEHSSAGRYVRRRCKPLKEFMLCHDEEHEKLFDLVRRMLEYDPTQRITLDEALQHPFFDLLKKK
How it was run: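 Recombinant human Clk4 (25 nM) phosphorylated RS repeat peptide (100 uM) with 1 uM ATP in Tris pH 7.5/MgCl2/EGTA/DTT/Triton buffer for 4.5 h at room temperature. Residual ATP was quantified by Kinase-Glo luciferase luminescence.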

[12] = target: Dual specificity protein kinase CLK4 (Homo sapiens) (UniProt Q9HAZ1); assay: qHTS Assay for Inhibitors of CDC-like Kinase 4 (ADP-Glo Assay) (AID 1771; active = well fitted curve in the direction sought with a large enough effect; an effect the other way counts as inactive or inconclusive; note: potency is the fitted concentration of half-maximal effect; nearly all actives have a fitted effect of over 70% in size)
How it was run: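 ADP production was read by ADP-Glo luminescence after residual ATP depletion, following 1 h room-temperature reaction of 25 nM Clk4, 1 uM ATP and 100 uM RS peptide with MgCl2, EGTA, DTT and Triton X-100.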

[13] = target: Dual specificity protein kinase CLK4 (Homo sapiens) (UniProt Q9HAZ1); assay: qHTS Assay for Inhibitors of CDC-like Kinase 4 (ADP-FP Assay) (AID 1795; active = well fitted curve in the direction sought with a large enough effect; an effect the other way counts as inactive or inconclusive; note: potency is the fitted concentration of half-maximal effect; nearly all actives have a fitted effect of over 60% in size)
How it was run: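 Recombinant human Clk4 (6.25 nM) phosphorylated RS repeat peptide (100 uM) with 1 uM ATP in Tris pH 7.5/MgCl2/EGTA/DTT/Triton buffer for one hour. ADP was quantified by Transcreener competitive fluorescence polarization against an ADP calibration curve.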

[14] = NCATS anti-infectives library activity on the primary C. elegans qHTS viability assay (AID 1745855; calls by dose curve)
How it was run: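 GFP read-out by 488 nm laser cytometry at day 0, 3 and 7, gated on object perimeter, area and peak intensity, scored viability of PE254-GFP-FLuc worms exposed to compound in S medium with bacterial capsules at 21 °C.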

Row | Compound | Potency [1] [µM] | activity change, negative = inhibition [2] [%] | Potency [3] | activity change, negative = inhibition [4] [%] | outcome [5] | Potency [6] [µM] | Potency [7] [µM] | Potency [8] | Potency [9] | outcome [10] | Potency [11] | Potency [12] | Potency [13] | Potency [14]
1 | COc1cccc(Nc2ncc3ncc(=O)n(CCC#N)c3n2)c1 | > 11.4 | -26.1 | 1 µM (active) | -0.673 | inactive | > 9.22 | > 46 | inactive | inactive | inactive | 6.31 µM (active) | 3.55 µM (active) | 2.51 µM (active) | –
2 | O=c1ccn2c(n1)O[C@H]1[C@H](O)[C@@H](CO)O[C@H]12 | – | – | – | – | – | – | – | – | – | – | – | – | – | inactive
